PubChem BioAssay (NCI)
Compounds without any hit were thinned out: in the full panel of roughly 83,000, 20% have a hit.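 How to read the values: 0–100, growth inhibition (40 = 60% inhibited); 0, no net growth; -100 to 0, cell death (-40 = 40% of starting cells died; -100 = all dead).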 Values without a mark were called inactive. Calls of active or inactive are those of the source.

Tested on: NCI/ADR-RES ovarian
Experiment: NCI-60 one-dose screen, 48 h (100 = growth as untreated, 0 = no growth, -100 = all killed)
Settings: 10 µM unless noted
Procedure: Growth inhibition of the NCI/ADR-RES human […] tumor cell line is measured as a screen for anti-cancer activity. Cells are grown in 96 well plates and exposed to the test compound for 48 hours. Compounds are tested at a single concentration, which is 10^-5 M for most compounds. The reported endpoint is percent growth (GI% or GIPRCNT), where numbers from 0 - 100% represent growth inhibition, and numbers from -100% - 0 represent cell death. For example, a value of 40 represents 60% growth inhibition. A value of 0 means no net growth occurred over the course of the experiment. A value of -40 indicates 40% of cells at the beginning of the experiment died by the end of the experiment. A value of -100 means all cells are dead at the end of the experiment.
NCI-60 Human Tumor Cell Lines Screen was performed using the standard one-dose NCI protocol, which is described in more detail at https://dtp.cancer.gov/discovery_development/nci-60/default.htm.
Compounds with GIPRCNT values below 10 were considered active. Activity score was based on GIPRCNT using the following formula: […]
Score is 0 for GIPRCNT values of 100 or above, 50 for GIPRCNT values of 0, and 100 for GIPRCNT values of -100.

Structure (SMILES)	growth
COc1ccc(C2CC(n3nnnc3-c3ccccc3)=NN2)cc1 (stereo not given)	49.9%
O=C(O)/C=C\C(=O)N1C/C(=C\c2ccccc2Cl)C(=O)/C(=C/c2ccccc2Cl)C1	4.6% (active)
CCN(CC)CCSCCCNc1c(C)cnc2cc(Cl)ccc12	82.5%
COc1cc(NCCCN(CC(C)C)C2CCCC2)c2ncccc2c1	71.8%
CCOC(=O)N1CCN(CCCCl)CC1	102%
Clc1cc(Cl)cc(N2N=C(c3cccc(Nc4ccncc4)c3)CC2c2ccccc2)c1 (stereo not given)	72.1%
O=C(Cc1ccc(/C=C/C(=O)c2ncc[nH]2)cc1)Nc1ccc(C(F)(F)F)cc1	60.3%
CN1CCN(c2cc(F)c(NC3=C(Cl)C(=O)c4ncccc4C3=O)c(F)c2)CC1	37.9%
COC(=O)C1=C(C(=O)ONCCN(C)C)C2C=CC1(C(Cc1ccccc1)Nc1ccc(F)cc1)O2 (stereo not given)	102%
O=c1[nH]nc(-c2ccc(Br)cc2)cc1Cc1ccc(O)cc1	71%
Cn1ncc2c(Nc3ccccc3Cl)nc(Cl)nc21	100%
Cc1c2c(cc[n+]1Cc1ccccc1)c1ccc(OCC3CCCCC3)cc1n2CC1CCCCC1	31.5%
CCOC(=O)c1ccc(Nc2ccnc(SCC(=O)c3ccc(C#N)cc3)n2)cc1	41.5%
CC(=O)OCC(=O)[C@@]1(O)CC[C@H]2[C@@H]3CC(=C(Br)Br)C4=CC(=O)CC[C@]4(C)[C@H]3C(=O)C[C@@]21C	89.5%
CC(=O)OCC(=O)C1(O)C(C)CC2C3C=C(C)C4=Cc5c(cnn5-c5ccccc5)CC4(C)C3C(O)CC21C (stereo not given)	35%
CCCCCCOc1ccc(/C=N/Nc2cc(C)nc3ccc(Br)cc23)cc1	-67.1% (active)
CCn1cc(C2NC(=O)c3ccccc3N2)c2cccc(C)c21 (stereo not given)	8.25% (active)
N#CC1=C(N)Oc2c(ccc3ccccc23)C1c1ccc([N+](=O)[O-])cc1 (stereo not given)	52.8%
COc1ccc(-c2nc(N/N=C/c3cccc(Br)c3)nc(N3CCOCC3)c2C#N)cc1	83.3%
CN1CCN(Cc2ccc(NC(=O)c3cncc(C#Cc4cnccc4C(F)(F)F)c3)cc2C(F)(F)F)CC1	85.8%

Structure (SMILES)	growth
CC(=O)N1c2ccccc2NC2=C(C(=O)N(Cc3ccccc3)C2(C)C)C1c1ccco1 (stereo not given)	82.9%
CCCCCCCCCCN=C(N)N=C(N)N	79.5%
COc1ccc(C(=O)c2cc3c(N)c(C(=O)Nc4cccc(OC)c4)sc3nc2C)cc1	4.09% (active)
Cc1cc(C)c(C=O)c(C)c1	107%
NNC(=O)/C(=C\c1ccc([N+](=O)[O-])cc1)CC(=O)c1ccc(Cl)c(Cl)c1	84.9%
N#Cc1ccc(-c2ccc3c(c2)NC(=O)/C3=C\c2ccc[nH]2)cc1	100%
CC[C@H](CC[C@@H](C)[C@H]1CC[C@H]2[C@@H]3CC=C4C[C@@H](OCCc5nn[nH]n5)CC[C@]4(C)[C@H]3CC[C@]12C)C(C)C	98.3%
N#Cc1cc(-c2nc3ccccc3s2)c(=O)n(NS(=O)(=O)c2ccc(Cl)cc2)c1N	104%
Cn1c(COC(=O)NCCn2ccnc2)nc2c(N3CCOCC3)nc(-c3ccccc3)nc21	-1.95% (active)
O=C1c2cccnc2C(=O)c2nc3cc(N4CCN(C5CC5)CC4)ccc3nc21	20.1%
CCCC1C(C(=O)OCC)=C(N)Oc2cc(O)ccc21 (stereo not given)	94.3%
O=S(=O)(NCCNc1nccc(-c2c(-c3ccc(F)c(O)c3)nc3occn23)n1)c1ccccc1	109%
COc1ccccc1/C=N/NC1=NC2C(N1)N(C)C(=O)N2C (stereo not given)	105%
COc1ccc(-c2nc(SCC(C)C)nc(N/N=C(/C)c3ccc(OC)c(OC)c3)c2C#N)cc1	90.2%
CN(Cc1ccccc1)c1nc(Cl)c(C2CC(c3ccc(Cl)cc3)=Cc3[nH][nH]c(=O)c32)s1 (stereo not given)	89.6%
O=C(CN1CCOCC1)Nc1ccc2ncnc(Nc3ccc(Oc4cccc(F)c4)c(Cl)c3)c2c1	60%
Cc1ccccc1CNc1ccc(N2CCOCC2)cc1	99.2%
COc1ccc(NC(=O)c2sc3nc(C)c(C(O)c4ccc(OC)cc4)cc3c2N)cc1 (stereo not given)	16.1%
COc1ccccc1Nc1cc(O)c2c(=O)cc(-c3ccccc3)oc2c1	11.5%
CCC1(CC)NC(=O)c2c(c3ccc(Cl)c(Cl)c3n2C)C1C#N (stereo not given)	91.5%
